Compounds with a hit are over-represented: about 10% of the library has one in this group of screens.
PNC inhibitor: perinucleolar compartment assembly inhibition. activity change (PNC), negative = inhibition, % at 10 µM. hit rate 3.1% among 140,000. PC3M PTB-GFP, PNC prevalence imaging, 16 h; stronger effect = lower value;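 active means readout at or below -70, meaning at least 70% loss of cells showing the perinucleolar compartment, a nuclear body marking cancer cells; inconclusive means readout between -30 and a set limit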;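 further: plate controls were DMSO wells for no effect and camptothecin positive control wells for full effect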
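Compounds are pinned in duplicate onto adhered PC3M cells stably expressing GFP-tagged PTB and incubated 16 h at 37 C. Cells are then fixed, nuclei stained with Hoechst, and PNC-positive cells counted.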
IMPase cell inh: cell-permeable inhibitors of inositol monophosphatase (IMPase); P97697; CHO-M1 cells, IP1 accumulation, HTRF TR-FRET ratio; 120,000 tested, under 10 active; inhibition (IP1 accumulation), % at 46.1 µM; active means well fitted curve in the direction sought with a large enough effect in the signal ratio, not every such curve was filed as active; inconclusive means small, poorly fitted or top-dose-only effect, or a change in a side signal; inactive means no such curve, though single readings can be large or run the other way; the % refers to the signal ratio;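 further: cells stimulated with carbachol in lithium chloride buffer; plate controls were DMSO basal wells for no effect and reference inhibitor wells for full effect; higher means more IMPase inhibition seen as more IP1 and lower FRET ratio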
Target sequence (P97697 whole entry, looked up): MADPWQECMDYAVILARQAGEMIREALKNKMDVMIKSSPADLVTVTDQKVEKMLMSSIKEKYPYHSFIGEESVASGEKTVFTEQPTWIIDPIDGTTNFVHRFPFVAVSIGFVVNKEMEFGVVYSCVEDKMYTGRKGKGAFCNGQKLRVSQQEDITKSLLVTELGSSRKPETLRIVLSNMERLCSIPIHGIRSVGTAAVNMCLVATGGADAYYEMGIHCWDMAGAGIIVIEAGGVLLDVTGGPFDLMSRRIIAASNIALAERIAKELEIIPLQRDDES
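Carbachol-driven Gq signalling in CHO-M1 cells (2000/well) generates IP1. Compounds that block IMPase raise IP1 and so reduce the FRET signal from Eu-anti-IP1 and d2-IP1 after a 10 min room-temperature lysis.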
Lamin A splicing: changes lamin A minigene splicing in HeLa cells; HeLa LMNA splicing GFP/RFP minigene ratio, 48 h; Potency, µM (top dose mostly 46.1 µM), for inactives: at the highest dose ratio change, negative = inhibition, usual class: inhibitors; hit rate 0.01% among 200,000; active means well fitted inhibition curve with a large enough effect in the signal ratio, with a control signal flat, not every such curve was filed as active; inconclusive means small, poorly fitted or top-dose-only effect, or effect the other way, or a change in a side signal; the % refers to the signal ratio; further: potency means the concentration at half of the fitted maximal effect
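S3 HeLa stable clones carrying a lamin A-EGFP splicing minigene plus DsRed2 were seeded at 600 cells/well in Opti-MEM with 2% FBS, pin-dosed and incubated 48 h at 37°C. Acumen cytometry (488 nm) gave the GFP/RFP total-intensity ratio.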
ALDH1A1 block: inhibitors of human aldehyde dehydrogenase 1A1; P00352; Purified ALDH1A1, NADH fluorescence, propionaldehyde substrate; Potency, µM (doses to about 75.3 µM), inactives show at the top dose activity, negative = inhibition, usual class: inhibitors; hit rate 7.3% among 220,000; AID 1030;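 further: potency means the concentration at half of the fitted maximal effect; plate controls were no enzyme wells and a reference inhibitor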
Target sequence (P00352 whole entry, looked up): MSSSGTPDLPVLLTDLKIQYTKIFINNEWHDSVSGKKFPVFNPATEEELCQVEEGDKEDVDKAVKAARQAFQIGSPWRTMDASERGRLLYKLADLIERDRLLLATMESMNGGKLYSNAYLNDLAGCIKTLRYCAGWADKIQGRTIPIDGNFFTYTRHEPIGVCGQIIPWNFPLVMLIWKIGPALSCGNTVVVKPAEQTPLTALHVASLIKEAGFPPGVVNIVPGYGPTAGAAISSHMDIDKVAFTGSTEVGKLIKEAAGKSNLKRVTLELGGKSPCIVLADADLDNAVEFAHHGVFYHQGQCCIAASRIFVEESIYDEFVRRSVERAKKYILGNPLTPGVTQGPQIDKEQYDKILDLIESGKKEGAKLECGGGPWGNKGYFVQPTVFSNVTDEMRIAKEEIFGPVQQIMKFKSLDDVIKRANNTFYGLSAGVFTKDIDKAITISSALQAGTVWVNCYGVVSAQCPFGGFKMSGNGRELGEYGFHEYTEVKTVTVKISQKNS
Luc counter: blocks Kinase-Glo luciferase, a counter-screen artifact; Q27757; Kinase-Glo luciferase, ATP luminescence, 8 min; Potency, µM (doses to about 38.3 µM), for inactives: at the top dose activity change, negative = inhibition, most hits filed as inhibitors; hit rate 0.28% among 200,000; active means well fitted inhibition curve with a large enough effect; inconclusive means small, poorly fitted or top-dose-only effect; further: potency means the concentration at half of the fitted maximal effect; nearly all actives have a fitted effect of over 60% in size
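Compounds were added to a substrate mix at pH 7.2 (50 mM imidazole, 10 uM ATP, within the enzyme's linear range), followed by Kinase-Glo detection reagent; luminescence was measured after 8 minutes at ambient temperature.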
HPGD inh: HPGD (human) dehydrogenase inhibition; P15428; purified HPGD, NADH fluorescence kinetic, PGE2 substrate; Potency, µM, for the others: at the highest dose activity change, negative = inhibition, usual class: inhibitors; hit rate 4.3% among 150,000; AID 894; further: potency means the concentration at half of the fitted maximal effect
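NADH formation kinetics: reaction with 30 uM PGE2 and 1 mM NAD+ (final), 20 nM enzyme, Tris-HCl pH 8 with Tween 20, after 15 min compound preincubation at room temperature. Fluorescence change, last versus first of five reads.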
The depositor's hits bear a star; ? = inconclusive; nt = no result shown; [ ] = remark or other dose. Unless noted, the call rests on the fitted dose curve; in most records, active means well fitted inhibition curve with a large enough effect (not every such curve was filed as active); inconclusive means small, poorly fitted or top-dose-only effect, or another doubt; inactive means no such curve, though single readings can be large or run the other way. Unless noted, on the % scale 0 is the no-effect control and ±100 the full control effect.

SMILES	PNC inhibitor	IMPase cell inh	Lamin A splicing	ALDH1A1 block	Luc counter	HPGD inh
O=C(NC(=S)Nc1nc(-c2cccc3ccccc23)cs1)c1cc2ccccc2o1	-2	-1	-10%	20µM*	3%	-13%
CCN(c1ccccc1)c1ncnc2c1cnn2-c1ccc(C)cc1C	nt	nt	-20%[46 µM]	nt	nt	nt
COC(=O)C(Cc1c[nH]c2ccccc12)NC(=O)COc1ccc(Cl)cc1Cl (stereo not given)	nt	-3	nt	nt	nt	nt
CC(C)(C)NC(=O)NC(=O)COC(=O)c1nc(-c2ccccc2)n(-c2cccc(C(F)(F)F)c2)n1	-112*	nt	-3%	8%	2%	-18%
O=C(CSc1nc2[nH]ncc2c(=O)n1-c1ccccc1)c1ccc2c(c1)OCCO2	-12	10	?	0.32µM*	-5%	0%
Cc1ccc2cc(C#N)c(SCC(=O)NCc3ccco3)nc2c1	-82*	-22	12%	?	10%	-16%
CC1CCN(C(c2ccc(N(C)C)cc2)c2nnnn2C(C)(C)C)CC1 (stereo not given)	22	5	10%	?	4%	-29%
COc1cccc(NC(=O)Nc2cccc(C(=O)O)c2)c1	nt	nt	18%[46 µM]	6%	-11%	nt
CCC(=O)N1CCN(c2ccc(Cl)cc2NC(=O)Cc2ccc(Cl)cc2)CC1	-82*	17	-1%	?	3%	-9%
O=[N+]([O-])c1ccc(NC(=S)N/C(=N/CS(=O)(=O)c2ccccc2)c2ccccc2)cc1	?	11	5%	28µM*	6%	28µM*
O=C(CSCc1cccc(Br)c1)N=Nc1c(O)[nH]c2ccccc12	-6	4	10%	7.9µM*	-2%	-15%
CCC1(C)CC(CC(=O)O)(c2ccccc2OC)CCO1 (stereo not given)	-18	-5	-2%	4%	-2%	1%
CC(=O)N[C@H](Cc1c[nH]c2ccccc12)C(N)=O	nt	nt	nt	-3%	-8%	-14%
Cc1ccc(S(=O)(=O)NCCOc2nc(N(C)C)nc(N(C)C)n2)cc1	nt	nt	nt	-10%	nt	nt
COc1ccc(C(=O)NCCSCc2ccc(C)cc2)cc1	-13	1	0%[0.0737 µM]	2.2µM*	-1%	0%
CCC(Sc1nnc(-c2ccc(OC)c(OC)c2)c(-c2ccc(OC)c(OC)c2)n1)C(=O)NC1CCCC1 (stereo not given)	nt	nt	2%[46 µM]	nt	nt	nt
COn1c(-c2ccccc2)nc2c1CCc1nonc1-2	-25	4	5%	7.9µM*	-2%	-23%
O=C(CCc1nc(-c2ccccc2)no1)NCc1ccco1	-5	7	?	?	-10%	?
CCCCCCc1nc2ccccc2c(=O)n1NC(=O)c1c(O)c2c(n(CC(C)C)c1=O)CCCC2	?	1	?	?	-4%	?
COCCNC(=S)NNc1ccccc1[N+](=O)[O-]	nt	nt	nt	25µM*	-2%	nt
CCOC(=O)N1CCN(Cc2nc3c(c(=O)n(C)c(=O)n3C)n2Cc2ccc(F)cc2)CC1	?	8	-11%	-5%	10%	-15%
COCC(=O)Nc1nc(-c2ccc([N+](=O)[O-])cc2)cs1	nt	nt	nt	1%	0%	nt
CC1CCN(c2ccc(-c3cccc(NS(=O)(=O)c4ccc(F)cc4F)c3)nn2)CC1	nt	nt	-17%[46 µM]	nt	nt	nt
COc1ccc(NC(=O)c2[nH]ncc2[N+](=O)[O-])cc1	nt	nt	-19%[46 µM]	15µM*	-12%	nt
C=C(C(=O)O)[C@@H]1CC[C@@]2(C)CCC[C@](C)(O)[C@@H]2C1	nt	nt	nt	5%	0%	-3%
SMILES	PNC inhibitor	IMPase cell inh	Lamin A splicing	ALDH1A1 block	Luc counter	HPGD inh
O=C(N/N=C/c1cc2c(cc1Br)OCO2)c1ccccn1	nt	nt	nt	0%	nt	nt
O=C(O)CC/C(=C\c1ccc(N2CCOCC2)c([N+](=O)[O-])c1)c1nc2ccccc2s1	nt	nt	-30%[46 µM]	6.3µM*	-1%	nt
O=[N+]([O-])c1ccccc1/C=C/C=N/n1c(-c2ccccc2)n[nH]c1=S	-27	nt	?	?	4%	7.1µM*
COC(=O)C[C@H](NC(=O)[C@H](C)NC(=O)[C@@H](NC(=O)OCc1ccccc1)C(C)C)C(=O)CF	nt	nt	nt	10%	nt	nt
CCN(CC)S(=O)(=O)c1ccc(N2CCOCC2)c(NC(=O)c2ccc(C#N)cc2)c1	nt	nt	nt	20µM*	2%	nt
COC(=O)c1ccc2c(c1)C(C)(C)C(/C=C/c1ccccc1O)=[N+]2C	-19	5	?	?	4.5µM*	?
O=C(NCc1cc(F)cc2c1OCCO2)[C@H]1C[C@@H]1[C@H](NP(=O)(c1ccccc1)c1ccccc1)c1ccccc1	nt	nt	nt	-14%	-4%	-19%
C(=N\n1c2ccccc2c2ccccc21)/c1ccccc1	5	17	-8%	1%	1%	-19%
COCCOC(=O)C1=C(C)NC(C)=C(C(=O)OC(C)C)[C@H]1c1cccc([N+](=O)[O-])c1	nt	0[20.6 µM]	?	5%[20.9 µM]	-5%[17.1 µM]	-11%
Cc1cccc(-c2nsc(SCC(=O)NCC3CCCO3)n2)c1 (stereo not given)	nt	nt	nt	20µM*	3%	nt
CCOC(=O)N/N=C/C=C/c1ccccc1[N+](=O)[O-]	nt	nt	-13%[46 µM]	10µM*	-5%	nt
COCCCNC(=O)/C=C/c1ccc(Cl)cc1Cl	-4	-1	15%[0.0737 µM]	2%	4%	-26%
Nc1nc(Cl)nc2c1ncn2[C@@H]1O[C@@H](CO)[C@@H](O)[C@H]1O	nt	2	?	nt	nt	nt
CC1(C)CC(=S)Nc2ccccc2S1	-100*	-7	-1%	10µM*	2%	16µM*
FC(F)(F)c1cccc(NC(=S)Nc2ccc(Cl)c(Cl)c2)c1	nt	nt	nt	13µM*	nt	nt
C=CC(C1=CC(=O)C=CC1=O)c1ccccc1 (stereo not given)	nt	nt	nt	-13%	-1%	-9%
CC(=O)Oc1ccc2c(=O)c(N3C(=O)c4ccccc4C3=O)c(C)oc2c1	-91*	nt	-6%	-4%	-3%	25µM*
Cc1ccc(OCc2nc3ccccc3n2Cc2ccccc2Cl)cc1	nt	4	nt	nt	nt	nt
COc1ccc(-n2c(CN3CCN(Cc4ccccc4)CC3)nc3ccc([N+](=O)[O-])cc3c2=O)c(OC)c1	nt	nt	nt	20µM*	2%	nt
CCOC(=O)c1ccc(NC(=O)COC)cc1	-89*	3	3%	-2%	-1%	-13%
CN(C)S(=O)(=O)c1cc(NC(=O)CN2CCCc3ccccc32)ccc1Cl	nt	nt	9%[9.22 µM]	8.9µM*	1%	nt
CCOC(=O)N1CCC(N(C(=O)Nc2ccc(Cl)c(Cl)c2)C(C)CC)CC1 (stereo not given)	-11	8	?	?	3%	20µM*
C/C(=N\NC(=O)c1ccc(CN2CCOCC2)cc1)c1cccc([N+](=O)[O-])c1	-29	-4	?	19µM*	2%	-6%
COc1cc(C(=O)N2CCCc3ccccc32)cc(OC)c1OC	31	6	?	-3%	-1%	-10%
CCCN1C(=O)C(NC(=O)c2ccncc2)(C(F)(F)F)C2=C1CC(C)(C)CC2=O (stereo not given)	20	5	8%	7.1µM*	7%	-14%
